# Test results taken from PubChem BioAssay AID504429 (National Center for Advancing Translational Sciences (NCATS), 2011).
# Some of the results follow. The source made the active and inactive calls.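 Rule for the calls: active = compounds whose dose response shows an inhibitor phenotype against the kinase Dyrk1b; inactive = compounds showing no inhibitor phenotype.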
# Molecular target: Dual specificity tyrosine-phosphorylation-regulated kinase 1B (Homo sapiens) (UniProt Q9Y463)
# Assay: Kinase Inhibition Study on Inhibitors of Dyrk1b (Reaction Biology data)
# Conditions: Recombinant Dyrk1b kinase assay, 10 uM ATP
# From the text: NIH Molecular Libraries Probe Production Centers Network [MLPCN] NIH Chemical Genomics Center [NCGC] MLPCN Grant: 1R03MH084827-01 Assay Submitter (PI): Tom Misteli NCGC Assay Overview: Alternative splicing of pre-mRNAs plays a major role in the regulation of eukaryotic gene expression. Alternative splicing is now thought to be one of the primary reasons for the complexity of higher organisms leading to an average of three protein isoforms per gene. Aberrant splicing can lead to a number of diseases and is known to play a role in rare genetic diseases such as progeria syndrome. Hutchinson-Gilford Progeria Syndrome (HGPS) is a pediatric premature aging disease caused by a spontaneous mutation in the lamin A/C (LMNA) gene due to a single point mutation in the lamin A gene effecting 1 in 4 million people. To identify both specific splicing modulators of the lamin A gene as well as general splicing modulators, a cell-based HTS assay was developed using a minigene reporter system (AIDs, 1459 & 1487). […] The Clk family is part of the CMGC group of protein kinases which includes Dyrks and are essential kinases found in all eukaryotes. […] This AID is to summarize the activity of these analogs in Dyrk1b.
# All kinase reactions were performed using 10 uM ATP in the assay. 100% activity was taken from kinase reactions with DMSO alone (the vehicle used for compound stock solutions).
# Chain of Dual specificity tyrosine-phosphorylation-regulated kinase 1B (Homo sapiens) (Q9Y463 whole entry, looked up): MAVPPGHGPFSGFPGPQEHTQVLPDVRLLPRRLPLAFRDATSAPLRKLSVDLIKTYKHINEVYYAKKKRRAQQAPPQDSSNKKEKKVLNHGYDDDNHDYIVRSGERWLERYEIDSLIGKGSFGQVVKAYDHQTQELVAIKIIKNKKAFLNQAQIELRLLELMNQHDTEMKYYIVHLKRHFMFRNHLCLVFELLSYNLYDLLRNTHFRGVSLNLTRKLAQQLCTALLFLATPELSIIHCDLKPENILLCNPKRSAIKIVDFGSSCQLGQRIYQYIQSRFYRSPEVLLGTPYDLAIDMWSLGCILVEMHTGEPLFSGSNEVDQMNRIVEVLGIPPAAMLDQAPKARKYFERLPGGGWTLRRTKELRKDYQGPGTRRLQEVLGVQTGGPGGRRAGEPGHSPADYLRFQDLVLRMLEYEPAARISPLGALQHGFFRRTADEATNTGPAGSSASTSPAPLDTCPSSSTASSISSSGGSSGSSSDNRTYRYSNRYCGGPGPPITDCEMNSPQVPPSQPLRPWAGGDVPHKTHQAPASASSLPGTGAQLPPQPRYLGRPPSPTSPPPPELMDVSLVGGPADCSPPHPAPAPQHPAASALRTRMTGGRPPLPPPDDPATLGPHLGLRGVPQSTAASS
row,Compound,Potency
1,CC(Nc1ncnc2ccc(-c3ccc4c(c3)OCO4)cc12)c1ccco1 (stereo not drawn),8.14 µM (active)
2,CN(Cc1cncn1C)c1ncnc2ccc(-c3ccc4c(c3)OCO4)cc12,15 µM (active)
3,c1nc(N2CCOCC2)c2cc(-c3ccc4c(c3)OCO4)ccc2n1,5.22 µM (active)
